Laboratory results from PubChem BioAssay AID1159580 (chemical genetic matrix, 2015).
“And” between values parts separate entries of the source, which are not always exact repeats. Identical values can stand only once. The whole screen tested about 5,500 compounds, of which about 2,000 (36%) were called active. Inconclusive results (about 18%) are left out. Rule as the data show it: active = normalized growth mostly below about 0.91 (no sharp cut-off); inconclusive = no clear call, values can overlap the other calls; inactive = mostly above about 0.92. The list shows a part of the results.

Test: chemical genetic growth profiling, strain panel (AID 1159580);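 also: tested at 20 µM; growth read once vehicle control cultures reached saturation at 30 °C; 1 = growth at the plate median or of vehicle wells; lower values mean less growth of the strain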
Settings: S. cerevisiae deletion strains, growth OD

Measured: normalized growth

CN(C)C(=O)Oc1cccc([N+](C)(C)C)c1
inactive: locus YAL021C, strain ccr4, active compounds read low 0.987 | locus YAL026C, strain drs2, active compounds read low 1 | locus YAL030W, strain snc1, active compounds read low 1 | locus YAL040C, strain CLN3, active compounds read low 1 | locus YBL061C, strain skt5, active compounds read low 1.01 | locus YBR009C, strain hhf1, active compounds read low 1 | locus YBR021W, strain FUR4, active compounds read low 0.992 | locus YBR023C, strain chs3, active compounds read low 0.988 | locus YBR171W, strain sec66, active compounds read low 0.992 | locus YBR229C, strain ROT2, active compounds read low 0.985 | locus YBR231C, strain swc5, active compounds read low 0.988 | locus YBR279W, strain paf1, active compounds read low 1 | locus YCL011C, strain gbp2, active compounds read low 0.996 | locus YCL016C, strain dcc1, active compounds read low 0.992 | locus YCL029C, strain bik1, active compounds read low 0.978 | locus YCL061C, strain MRC1 (second series), active compounds read low 1 | locus YCL061C, strain MRC1, active compounds read low 0.996 | locus YCL069W, strain vba3, active compounds read low 1 | locus YCR088W, strain abp1, active compounds read low 0.99 | locus YDL005C, strain med2, active compounds read low 0.983 | locus YDL035C, strain GPR1, active compounds read low 0.997 | locus YDL040C, strain nat1, active compounds read low 0.992 | locus YDL074C, strain BRE1, active compounds read low 1.05 | locus YDL101C, strain DUN1, active compounds read low 0.986 | locus YDL134C, strain PPH21, active compounds read low 0.987 | locus YDL185W, strain tfp1, active compounds read low 0.98 | locus YDL192W, strain arf1, active compounds read low 0.98 | locus YDR001C, strain nth1, active compounds read low 0.998 | locus YDR069C, strain doa4, active compounds read low 0.978 | locus YDR101C, strain arx1, active compounds read low 0.977 | locus YDR137W, strain rgp1, active compounds read low 1.01 | locus YDR150W, strain NUM1, active compounds read low 1 | locus YDR159W, strain sac3, active compounds read low 0.978 | locus YDR162C, strain NBP2, active compounds read low 0.999 | locus YDR195W, strain ref2 1.01 | locus YDR297W, strain sur2, active compounds read low 0.996 | locus YDR318W, strain mcm21, active compounds read low 0.98 | locus YDR334W, strain swr1, active compounds read low 1 | locus YDR335W, strain msn5, active compounds read low 1.01 | locus YDR363W, strain ESC2, active compounds read low 1.04 | locus YDR388W, active compounds read low 0.986 | locus YDR392W, strain spt3, active compounds read low 0.996 | locus YDR502C, strain sam2, active compounds read low 0.977 | locus YEL003W, strain gim4, active compounds read low 1.01 | locus YEL037C, strain rad23, active compounds read low 0.998 | locus YEL061C, strain CIN8 (second series), active compounds read low 1 | locus YEL061C, strain CIN8, active compounds read low 0.994 | locus YER002W, strain NOP16, active compounds read low 1.01 | locus YER015W, strain faa2, active compounds read low 1 | locus YER016W, strain bim1, active compounds read low 1.01 | locus YER110C, active compounds read low 0.991 | locus YER111C, strain swi4, active compounds read low 1.02 | locus YER155C, strain BEM2 (second series), active compounds read low 1.01 | locus YER155C, strain BEM2, active compounds read low 0.974 | locus YER167W, strain BCK2, active compounds read low 0.987 | locus YFR010W, strain ubp6, active compounds read low 0.996 | locus YGL078C, strain dbp3, active compounds read low 0.983 | locus YGL086W, strain mad1, active compounds read low 0.997 | locus YGL167C, strain pmr1, active compounds read low 1.07 | locus YGL173C, strain kem1, active compounds read low 1.01 | locus YGL227W, strain vid30, active compounds read low 0.992 | locus YGL240W, strain doc1, active compounds read low 0.986 | locus YGL248W, strain PDE1, active compounds read low 0.993 | locus YGL253W, strain hxk2, active compounds read low 1.01 | locus YGR135W, strain pre9, active compounds read low 0.981 | locus YGR229C, strain SMI1, active compounds read low 1.02 and 1.01 | locus YGR252W, strain gcn5, active compounds read low 1.06 | locus YHR013C, strain ard1, active compounds read low 1.02 | locus YHR027C, strain rpn1, active compounds read low 0.99 | locus YHR030C, strain SLT2, active compounds read low 0.992 and 0.979 | locus YHR079C, strain IRE1 (second series), active compounds read low 0.979 | locus YHR079C, strain IRE1, active compounds read low 0.961 | locus YHR094C, strain hxt1, active compounds read low 0.989 | locus YHR129C, strain ARP1, active compounds read low 0.989 | locus YHR142W, strain chs7, active compounds read low 1.03 | locus YHR200W, strain rpn10, active compounds read low 0.981 | locus YIL066C, strain RNR3, active compounds read low 0.996 | locus YIL073C, strain SPO22, active compounds read low 0.965 | locus YIL125W, strain kgd1, active compounds read low 0.998 | locus YIR030C, strain dcg1, active compounds read low 0.983 | locus YJL092W, strain hpr5, active compounds read low 0.996 | locus YJL095W, strain BCK1 (second series), active compounds read low 0.996 | locus YJL095W, strain BCK1, active compounds read low 1.01 and 0.988 | locus YJL115W, strain asf1, active compounds read low 1 | locus YJL129C, strain trk1, active compounds read low 0.987 | locus YJL134W, strain LCB3, active compounds read low 0.986 | locus YJL154C, strain vps35, active compounds read low 1.01 | locus YJL164C, strain tpk1, active compounds read low 1.01 | locus YJL166W, strain qcr8, active compounds read low 0.999 | locus YJL168C, strain set2, active compounds read low 0.988 | locus YJL187C, strain SWE1 (second series), active compounds read low 0.987 | locus YJL187C, strain SWE1, active compounds read low 0.992 | locus YJR043C, strain POL32, active compounds read low 1.02 | locus YJR066W, strain TOR1, active compounds read low 0.947
